Measurements as given in the supplement of paper PMC11732987, “Enantioselective OTUD7B fragment discovery through chemoproteomics screening and high-throughput optimisation” (Communications Chemistry, 2025).

Tests used:
Assay in all cases: log2 ratio of Biotin-Ahx-Ub-VS probe labelling (fragment/DMSO); higher = less target engagement (more negative = stronger competition), active = hit call of the paper (q ≤ 0.05, log2 ratio ≤ -1)
Conditions in all cases: compound concentration: 200 uM; treatment time: 3 h
[1] = target: USP34 (UniProt Q70CQ2)
USP34, sequence (Q70CQ2 whole entry, the tested form may be a part): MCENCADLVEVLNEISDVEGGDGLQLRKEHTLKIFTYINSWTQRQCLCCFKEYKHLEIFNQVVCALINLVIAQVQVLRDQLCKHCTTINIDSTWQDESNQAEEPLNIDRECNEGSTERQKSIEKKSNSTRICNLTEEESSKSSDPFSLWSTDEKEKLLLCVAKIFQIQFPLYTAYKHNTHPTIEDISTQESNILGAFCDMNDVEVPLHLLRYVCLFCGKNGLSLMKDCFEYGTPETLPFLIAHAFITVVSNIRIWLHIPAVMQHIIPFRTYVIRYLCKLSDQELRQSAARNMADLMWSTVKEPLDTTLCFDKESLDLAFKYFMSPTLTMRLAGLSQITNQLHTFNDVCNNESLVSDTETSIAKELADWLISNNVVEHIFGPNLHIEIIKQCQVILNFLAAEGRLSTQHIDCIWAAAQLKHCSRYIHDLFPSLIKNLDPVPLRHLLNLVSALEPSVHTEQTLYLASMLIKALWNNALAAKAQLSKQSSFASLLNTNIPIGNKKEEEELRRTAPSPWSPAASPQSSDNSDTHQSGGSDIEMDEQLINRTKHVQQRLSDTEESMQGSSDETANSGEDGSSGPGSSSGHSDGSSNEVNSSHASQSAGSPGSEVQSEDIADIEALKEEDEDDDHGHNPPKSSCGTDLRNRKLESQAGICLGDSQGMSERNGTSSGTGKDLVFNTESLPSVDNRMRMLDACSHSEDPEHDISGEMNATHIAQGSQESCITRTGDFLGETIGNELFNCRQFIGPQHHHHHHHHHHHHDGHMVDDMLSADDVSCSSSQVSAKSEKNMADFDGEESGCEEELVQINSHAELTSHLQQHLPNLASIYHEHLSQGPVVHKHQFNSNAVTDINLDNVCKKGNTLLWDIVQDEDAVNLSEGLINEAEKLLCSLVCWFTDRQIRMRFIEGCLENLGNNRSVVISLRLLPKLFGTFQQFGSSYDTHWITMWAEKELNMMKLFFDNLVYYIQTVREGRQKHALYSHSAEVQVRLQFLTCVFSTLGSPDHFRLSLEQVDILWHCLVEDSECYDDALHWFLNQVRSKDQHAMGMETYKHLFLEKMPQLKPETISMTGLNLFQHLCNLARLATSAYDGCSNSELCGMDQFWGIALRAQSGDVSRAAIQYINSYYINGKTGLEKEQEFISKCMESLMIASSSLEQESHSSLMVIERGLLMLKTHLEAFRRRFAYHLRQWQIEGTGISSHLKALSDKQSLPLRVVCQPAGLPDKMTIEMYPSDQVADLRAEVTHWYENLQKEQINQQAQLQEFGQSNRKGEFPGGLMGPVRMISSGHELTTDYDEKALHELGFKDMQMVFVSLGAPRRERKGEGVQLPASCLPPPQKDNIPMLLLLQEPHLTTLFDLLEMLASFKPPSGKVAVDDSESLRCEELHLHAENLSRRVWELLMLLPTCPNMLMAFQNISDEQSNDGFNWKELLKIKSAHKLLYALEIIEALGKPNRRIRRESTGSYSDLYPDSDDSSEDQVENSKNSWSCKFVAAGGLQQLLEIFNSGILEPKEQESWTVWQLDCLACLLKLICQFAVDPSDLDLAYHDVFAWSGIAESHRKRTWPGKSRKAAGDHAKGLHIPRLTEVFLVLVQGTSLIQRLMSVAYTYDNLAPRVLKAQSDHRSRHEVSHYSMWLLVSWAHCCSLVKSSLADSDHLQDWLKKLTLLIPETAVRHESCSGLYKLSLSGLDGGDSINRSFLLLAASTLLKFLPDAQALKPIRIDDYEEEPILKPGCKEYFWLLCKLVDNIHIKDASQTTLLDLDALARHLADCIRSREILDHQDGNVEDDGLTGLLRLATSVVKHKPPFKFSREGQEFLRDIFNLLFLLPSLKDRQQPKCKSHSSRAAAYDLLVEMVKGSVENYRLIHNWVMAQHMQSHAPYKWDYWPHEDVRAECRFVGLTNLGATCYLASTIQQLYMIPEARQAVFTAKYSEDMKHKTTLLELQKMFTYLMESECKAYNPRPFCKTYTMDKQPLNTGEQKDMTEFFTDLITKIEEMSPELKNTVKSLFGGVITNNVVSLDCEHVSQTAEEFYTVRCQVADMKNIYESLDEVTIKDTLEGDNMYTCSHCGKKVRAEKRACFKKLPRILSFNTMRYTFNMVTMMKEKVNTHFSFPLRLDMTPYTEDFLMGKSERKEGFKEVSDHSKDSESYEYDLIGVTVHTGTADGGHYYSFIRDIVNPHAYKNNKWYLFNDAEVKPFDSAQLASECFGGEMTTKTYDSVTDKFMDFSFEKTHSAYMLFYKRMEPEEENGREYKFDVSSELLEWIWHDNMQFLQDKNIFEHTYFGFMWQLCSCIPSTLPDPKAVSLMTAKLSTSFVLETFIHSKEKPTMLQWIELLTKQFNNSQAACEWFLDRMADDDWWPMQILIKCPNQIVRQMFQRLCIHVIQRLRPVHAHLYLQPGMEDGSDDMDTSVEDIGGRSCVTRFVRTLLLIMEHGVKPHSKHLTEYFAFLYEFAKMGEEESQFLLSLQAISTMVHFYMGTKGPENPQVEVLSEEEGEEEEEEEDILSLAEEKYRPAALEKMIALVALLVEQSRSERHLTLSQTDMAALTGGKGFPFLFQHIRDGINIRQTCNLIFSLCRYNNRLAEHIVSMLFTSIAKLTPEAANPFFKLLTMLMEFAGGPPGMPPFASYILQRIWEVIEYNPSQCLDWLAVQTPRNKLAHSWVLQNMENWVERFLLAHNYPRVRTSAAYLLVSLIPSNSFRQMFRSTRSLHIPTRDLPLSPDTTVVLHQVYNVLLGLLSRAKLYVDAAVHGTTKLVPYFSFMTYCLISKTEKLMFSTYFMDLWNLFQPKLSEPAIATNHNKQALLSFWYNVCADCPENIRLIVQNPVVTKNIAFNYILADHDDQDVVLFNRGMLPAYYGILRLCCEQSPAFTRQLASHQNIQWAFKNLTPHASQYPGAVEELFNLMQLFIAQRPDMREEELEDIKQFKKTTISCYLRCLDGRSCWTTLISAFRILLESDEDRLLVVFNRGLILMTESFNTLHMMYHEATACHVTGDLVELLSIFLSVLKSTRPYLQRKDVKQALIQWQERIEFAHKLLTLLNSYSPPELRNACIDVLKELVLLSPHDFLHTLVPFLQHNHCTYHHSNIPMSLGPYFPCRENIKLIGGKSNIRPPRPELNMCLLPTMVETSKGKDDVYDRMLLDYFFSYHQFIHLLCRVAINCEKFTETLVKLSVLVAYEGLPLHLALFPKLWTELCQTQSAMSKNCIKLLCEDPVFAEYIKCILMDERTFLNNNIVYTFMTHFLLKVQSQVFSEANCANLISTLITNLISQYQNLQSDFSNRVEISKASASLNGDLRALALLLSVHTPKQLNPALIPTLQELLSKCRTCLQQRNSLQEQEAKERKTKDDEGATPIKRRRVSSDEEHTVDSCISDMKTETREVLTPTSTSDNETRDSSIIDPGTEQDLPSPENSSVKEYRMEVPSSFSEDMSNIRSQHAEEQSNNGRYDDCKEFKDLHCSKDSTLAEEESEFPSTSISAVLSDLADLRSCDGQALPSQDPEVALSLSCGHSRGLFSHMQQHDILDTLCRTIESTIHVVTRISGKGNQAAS
Procedure, shortened: (§1)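 Average log2 ratios of fragment over vehicle were obtained by unpaired t-test from global-median-normalised Spectronaut label-free quantities. Proteins with ≥2 unique peptides were included. HEK293T lysate (495 µg per sample) was treated in triplicate with fragment at 200 µM or vehicle for 3 h, then with Biotin-Ahx-Ub-VS at 0.5 µM final for 1 h, and labelled DUBs were NeutrAvidin-enriched and run by diaPASEF LC-MS/MS.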

[2] = target: T1, USP36 (UniProt Q9P275)
T1 sequence (whole entry): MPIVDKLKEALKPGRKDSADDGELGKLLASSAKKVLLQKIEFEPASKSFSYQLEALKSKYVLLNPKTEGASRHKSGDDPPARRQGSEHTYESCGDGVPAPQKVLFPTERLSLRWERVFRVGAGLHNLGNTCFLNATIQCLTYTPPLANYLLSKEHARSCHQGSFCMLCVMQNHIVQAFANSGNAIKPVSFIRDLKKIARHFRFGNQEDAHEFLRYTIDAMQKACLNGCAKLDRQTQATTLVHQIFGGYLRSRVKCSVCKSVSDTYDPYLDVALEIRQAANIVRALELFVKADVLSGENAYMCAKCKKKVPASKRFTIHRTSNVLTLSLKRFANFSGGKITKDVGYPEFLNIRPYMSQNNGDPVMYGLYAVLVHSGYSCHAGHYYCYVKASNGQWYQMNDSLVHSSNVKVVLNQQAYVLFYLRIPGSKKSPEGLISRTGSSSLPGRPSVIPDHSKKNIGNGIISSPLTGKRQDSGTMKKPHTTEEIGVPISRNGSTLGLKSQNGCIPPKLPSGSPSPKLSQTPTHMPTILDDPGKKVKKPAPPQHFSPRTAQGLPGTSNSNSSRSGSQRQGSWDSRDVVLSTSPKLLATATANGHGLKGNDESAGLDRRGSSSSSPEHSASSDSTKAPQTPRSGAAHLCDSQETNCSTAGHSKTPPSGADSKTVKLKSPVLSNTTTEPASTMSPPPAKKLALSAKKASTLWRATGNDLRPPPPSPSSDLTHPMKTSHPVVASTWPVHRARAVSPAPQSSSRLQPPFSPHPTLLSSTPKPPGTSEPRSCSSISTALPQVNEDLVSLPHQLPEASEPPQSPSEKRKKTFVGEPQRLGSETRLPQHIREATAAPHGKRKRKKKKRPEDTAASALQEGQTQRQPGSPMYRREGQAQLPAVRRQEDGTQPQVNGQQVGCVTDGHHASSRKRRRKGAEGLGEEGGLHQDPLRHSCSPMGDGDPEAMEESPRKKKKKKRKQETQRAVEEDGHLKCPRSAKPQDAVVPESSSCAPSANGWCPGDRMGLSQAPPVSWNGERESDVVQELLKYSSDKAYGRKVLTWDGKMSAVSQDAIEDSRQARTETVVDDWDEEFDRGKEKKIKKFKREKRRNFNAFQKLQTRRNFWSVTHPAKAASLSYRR
Procedure, shortened: as §1

[3] = target: T2, USP38 (UniProt Q8NB14)
T2 sequence (whole entry): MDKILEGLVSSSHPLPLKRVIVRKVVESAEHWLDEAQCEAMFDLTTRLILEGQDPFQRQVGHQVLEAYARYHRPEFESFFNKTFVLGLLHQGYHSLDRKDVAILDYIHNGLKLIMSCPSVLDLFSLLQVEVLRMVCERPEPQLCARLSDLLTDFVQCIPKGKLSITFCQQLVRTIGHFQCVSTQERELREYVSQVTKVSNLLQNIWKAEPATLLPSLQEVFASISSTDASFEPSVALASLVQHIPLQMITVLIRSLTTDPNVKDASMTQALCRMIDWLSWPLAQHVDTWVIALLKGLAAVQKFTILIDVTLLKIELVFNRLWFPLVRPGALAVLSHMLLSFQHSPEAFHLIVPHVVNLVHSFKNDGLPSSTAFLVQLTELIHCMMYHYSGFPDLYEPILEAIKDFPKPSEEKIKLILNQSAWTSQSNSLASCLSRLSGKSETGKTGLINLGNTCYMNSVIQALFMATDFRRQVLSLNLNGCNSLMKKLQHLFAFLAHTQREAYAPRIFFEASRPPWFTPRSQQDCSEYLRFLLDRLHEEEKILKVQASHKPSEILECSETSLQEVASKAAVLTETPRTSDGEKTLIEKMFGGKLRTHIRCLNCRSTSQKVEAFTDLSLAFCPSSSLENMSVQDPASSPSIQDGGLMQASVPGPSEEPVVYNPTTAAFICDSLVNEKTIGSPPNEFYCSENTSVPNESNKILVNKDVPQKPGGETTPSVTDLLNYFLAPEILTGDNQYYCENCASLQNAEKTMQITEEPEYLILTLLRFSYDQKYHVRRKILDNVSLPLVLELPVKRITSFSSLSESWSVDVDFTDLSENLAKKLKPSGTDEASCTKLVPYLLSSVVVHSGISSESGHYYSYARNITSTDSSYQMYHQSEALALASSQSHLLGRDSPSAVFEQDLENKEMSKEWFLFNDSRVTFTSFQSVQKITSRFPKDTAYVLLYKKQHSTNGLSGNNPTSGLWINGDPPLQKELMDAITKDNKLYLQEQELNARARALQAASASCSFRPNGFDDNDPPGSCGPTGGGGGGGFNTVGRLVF
Procedure, shortened: as §1

[4] = target: T3, USP39 (UniProt Q53GS9)
T3 sequence (whole entry): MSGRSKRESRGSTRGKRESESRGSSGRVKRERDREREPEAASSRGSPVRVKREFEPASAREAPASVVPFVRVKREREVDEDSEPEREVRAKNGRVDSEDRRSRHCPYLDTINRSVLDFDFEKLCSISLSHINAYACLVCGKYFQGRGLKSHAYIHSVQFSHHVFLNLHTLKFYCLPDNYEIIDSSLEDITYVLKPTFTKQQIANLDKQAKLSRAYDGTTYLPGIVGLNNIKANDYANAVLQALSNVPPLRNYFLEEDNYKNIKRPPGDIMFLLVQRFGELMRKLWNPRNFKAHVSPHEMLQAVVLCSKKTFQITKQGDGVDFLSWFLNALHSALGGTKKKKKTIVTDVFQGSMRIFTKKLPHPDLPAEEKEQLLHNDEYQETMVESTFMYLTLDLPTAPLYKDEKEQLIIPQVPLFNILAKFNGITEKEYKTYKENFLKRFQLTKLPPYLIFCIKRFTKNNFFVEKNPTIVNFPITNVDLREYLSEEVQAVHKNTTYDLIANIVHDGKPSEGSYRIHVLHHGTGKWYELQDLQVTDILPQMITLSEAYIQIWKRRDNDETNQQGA
Procedure, shortened: as §1

[5] = target: T4, USP4 (UniProt Q13107)
T4 sequence (whole entry): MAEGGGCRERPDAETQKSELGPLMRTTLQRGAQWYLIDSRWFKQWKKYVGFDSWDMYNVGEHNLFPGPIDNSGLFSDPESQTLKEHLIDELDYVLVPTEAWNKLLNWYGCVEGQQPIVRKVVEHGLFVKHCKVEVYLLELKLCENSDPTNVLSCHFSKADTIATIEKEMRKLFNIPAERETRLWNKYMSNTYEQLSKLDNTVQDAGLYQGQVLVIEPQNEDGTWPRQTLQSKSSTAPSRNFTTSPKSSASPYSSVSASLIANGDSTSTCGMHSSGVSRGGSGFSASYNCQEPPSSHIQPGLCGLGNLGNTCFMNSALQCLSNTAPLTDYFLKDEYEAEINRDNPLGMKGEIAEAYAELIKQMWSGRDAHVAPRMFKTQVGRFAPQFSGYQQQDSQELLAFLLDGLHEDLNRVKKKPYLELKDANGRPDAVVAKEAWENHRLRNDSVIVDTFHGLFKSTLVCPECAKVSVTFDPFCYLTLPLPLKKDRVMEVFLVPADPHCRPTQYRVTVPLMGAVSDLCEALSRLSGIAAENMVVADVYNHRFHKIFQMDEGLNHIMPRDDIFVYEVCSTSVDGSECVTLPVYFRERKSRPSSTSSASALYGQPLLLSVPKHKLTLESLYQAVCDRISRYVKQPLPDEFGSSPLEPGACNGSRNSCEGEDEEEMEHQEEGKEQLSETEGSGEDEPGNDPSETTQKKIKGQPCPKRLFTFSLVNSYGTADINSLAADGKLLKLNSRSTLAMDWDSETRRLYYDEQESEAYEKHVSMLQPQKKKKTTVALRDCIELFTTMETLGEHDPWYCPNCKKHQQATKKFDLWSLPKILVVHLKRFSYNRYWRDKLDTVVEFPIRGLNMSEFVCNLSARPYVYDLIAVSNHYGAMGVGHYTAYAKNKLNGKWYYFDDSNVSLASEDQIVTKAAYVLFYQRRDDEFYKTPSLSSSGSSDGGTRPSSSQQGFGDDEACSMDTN
Procedure, shortened: as §1

Measured: log2 ratio of Biotin-Ahx-Ub-VS probe labelling

O=C(CCl)NC1CCS(=O)(=O)c2ccccc21 (stereo not given)
inactive: [1] -0.0259 | [2] -0.0862 | [3] -0.432 | [4] -0.117 | [5] -0.0115
